Experimental data as given in publication PMC4336329 (PLoS ONE, 2015).
About 2,200 (0.71%) of roughly 310,000 compounds showed an effect of 50% or more. Effects have a minus sign here. For the sample, strong results were picked, then their nearest neighbours and some compounds at random.

The molecules below were run against human ether-à-go-go-related gene (hERG) potassium channel (human, UniProt Q12809) (assay: primary screen, population patch clamp on CHO cells stably expressing hERG; higher = less effect of the substance).
Sequence of human ether-à-go-go-related gene (hERG) potassium channel (Q12809 whole entry, looked up): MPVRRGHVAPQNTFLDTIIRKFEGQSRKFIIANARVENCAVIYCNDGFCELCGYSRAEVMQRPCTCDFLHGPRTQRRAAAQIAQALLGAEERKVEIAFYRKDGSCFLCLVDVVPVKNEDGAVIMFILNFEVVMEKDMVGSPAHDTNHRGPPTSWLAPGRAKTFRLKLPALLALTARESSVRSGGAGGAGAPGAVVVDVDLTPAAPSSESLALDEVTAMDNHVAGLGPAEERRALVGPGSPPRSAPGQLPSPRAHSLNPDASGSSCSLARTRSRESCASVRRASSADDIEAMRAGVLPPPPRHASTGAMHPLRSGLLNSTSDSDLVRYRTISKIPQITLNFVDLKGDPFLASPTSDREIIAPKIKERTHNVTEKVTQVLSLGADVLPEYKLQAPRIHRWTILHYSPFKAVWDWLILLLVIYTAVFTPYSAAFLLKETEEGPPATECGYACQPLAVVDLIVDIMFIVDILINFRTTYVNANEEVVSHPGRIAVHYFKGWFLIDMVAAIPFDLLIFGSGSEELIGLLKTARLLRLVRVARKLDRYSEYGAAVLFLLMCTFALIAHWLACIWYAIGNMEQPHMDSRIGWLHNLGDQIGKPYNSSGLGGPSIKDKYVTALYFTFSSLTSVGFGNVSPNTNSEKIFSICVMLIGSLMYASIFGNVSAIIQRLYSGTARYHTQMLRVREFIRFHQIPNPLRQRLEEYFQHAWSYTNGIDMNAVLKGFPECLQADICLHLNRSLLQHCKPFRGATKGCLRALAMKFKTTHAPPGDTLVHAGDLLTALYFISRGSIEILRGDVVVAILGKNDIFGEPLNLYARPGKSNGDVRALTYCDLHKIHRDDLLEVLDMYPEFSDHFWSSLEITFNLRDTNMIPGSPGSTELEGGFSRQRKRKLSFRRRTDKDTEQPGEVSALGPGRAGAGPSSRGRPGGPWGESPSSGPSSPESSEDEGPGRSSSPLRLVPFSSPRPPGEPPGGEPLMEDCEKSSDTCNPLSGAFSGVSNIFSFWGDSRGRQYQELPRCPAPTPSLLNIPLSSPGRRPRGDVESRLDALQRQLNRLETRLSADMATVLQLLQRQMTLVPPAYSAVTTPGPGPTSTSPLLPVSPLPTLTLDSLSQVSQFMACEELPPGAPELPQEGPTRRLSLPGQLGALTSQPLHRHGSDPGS

| SMILES | hERG current change (%, negative = inhibition) at 1uM [%] |
| --- | --- |
| Cc1c(CN(C)C(=O)/C=C/c2ccc([N+](=O)[O-])cc2)cnn1C | -65.5 |
| CCCCn1c(N)c(N(CCOC)C(=O)c2ccc(OCc3c(C)noc3C)cc2)c(=O)[nH]c1=O | 19 |
| Cc1cc(C)nc(SCc2n[nH]c(=S)n2C)n1 | 7.9 |
| COC(=O)c1ccc(CSc2nnc(Nc3cccc(OC)c3)s2)o1 | 10.7 |
| O=C(NC1CCCCC1)C(c1ccncc1)N(C(=O)Cn1nnc(-c2cccs2)n1)C1CCCC1 (centres unmarked) | -4.68 |
| CC1CCN(CCn2c(=S)[nH]c3ccccc3c2=O)CC1 | 1.9 |
| COc1cccc(N2CCN(CC(=O)c3c(C)[nH]c4ccccc34)CC2)c1 | -10.9 |
| CS(=O)(=O)N(CC(=O)N1CCc2ccccc2C1)c1ccc(Br)cc1 | 13.4 |
| CC1(C)CC(=O)C(C=NCCN2CCN(CC(=O)Nc3ccc(Cl)cc3)CC2)=C(O)C1 | 2.52 |
| CC(=O)N1CCN(c2nc(-c3ccco3)c3c(c2C#N)CC(C)(C)SC3)CC1 | 7.62 |
| COc1ccc(C(=O)CN2C(=O)NC(C)(c3ccccc3)C2=O)cc1OC (centres unmarked) | 3.32 |
| Cc1ccc(NC(=O)COc2ccc3oc4c(c3c2)CCCC4)nc1 | 2.88 |
| CCOC(=O)c1ccc(NC(=S)N(CCCN2CCCCC2)Cc2ccco2)cc1 | -71.3 |
| COc1ccc(-n2nnnc2SCC(=O)Nc2nnc(C)s2)cc1OC | -7.62 |
| O=C(CSc1nc2c(sc3ccccc32)c(=O)n1CCCN1CCOCC1)NCC1CCCO1 (centres unmarked) | 2.38 |
| COc1cc(C(C)=O)ccc1OCC(O)CNCC1(N2CCCCC2)CCCCC1.O=C(O)C(=O)O (centres unmarked) | 2.35 |
| COc1ccc(CN(C)CC2CCCN(CCc3ccc(F)cc3)C2)cc1OC (centres unmarked) | -8.47 |
| CCCn1ncc(CN2CCC(n3nccc3NC(=O)c3ccccc3Cl)CC2)c1C | -47.6 |
| COC(=O)c1ccc(C(=O)NC2CC(C)(C)Cc3c2cnn3-c2ccc(F)cc2)nc1 (centres unmarked) | -0.769 |
| O=[N+]([O-])c1ccc(C(O)CN2CCN(C/C=C/c3ccccc3)CC2)cc1 (centres unmarked) | -85.5 |
| CCN(CC)CCSc1nnc2c3cc(C)ccc3n(Cc3ccccc3)c2n1 | -81.6 |

| SMILES | hERG current change (%, negative = inhibition) at 1uM [%] |
| --- | --- |
| CSCc1nnc2n1-c1ccc(Cl)cc1C(c1ccccc1)=NC2 | 4.89 |
| COc1ccc2c(c1)C(NC(C)=O)C(=O)N2CCc1ccccc1 (centres unmarked) | 3.02 |
| COc1ccc2[nH]c(CN3CCN(CC=C(C)C)C(CCO)C3)c(C)c2c1 (centres unmarked) | 10.7 |
| Cc1cccn2c(=O)c3cc(C#N)c(=NC(=O)c4cccs4)n(CC(C)C)c3nc12 | 7.98 |
| Cc1ccc(CN2CCN(Cc3cccn3-c3ccccn3)CC2CCO)o1 (centres unmarked) | -59.5 |
| CCn1c(N)[n+](CC(=O)Nc2ccc(SC(F)F)cc2)c2ccccc21.[Cl-] | -63.1 |
| COCCN(CC1CCCN(C2Cc3ccccc3C2)C1)C(=O)CSC (centres unmarked) | 7.99 |
| Cc1nc2sccn2c(=O)c1S(=O)(=O)N1CCN(c2ccc(F)cc2)CC1 | -23 |
| O=C(CCN1C(=O)/C(=C/C=C/c2ccccc2)SC1=S)Nc1nccs1 | -3 |
| Clc1ccc(CN2CCC(Cc3ccccc3)CC2)cc1 | 12.3 |
| O=C1C2CCCN2C(=O)N1CCCN1CCN(c2ccc([N+](=O)[O-])cc2)CC1 (centres unmarked) | -63.3 |
| CCC(Oc1ccccc1)C(=O)N(C)CC(=O)N(CC(C)C)c1c(N)n(CC(C)C)c(=O)[nH]c1=O (centres unmarked) | 7.85 |
| O=C1C2=C(SCCS2)C(=O)N1c1ccccc1 | 20.6 |
| Cc1cc(SCC(=O)N/N=C/c2ccc(O)cc2O)c(C)cc1Br | 8.67 |
| CC1(C)CN(c2ccc(C(=O)c3ccccc3)cc2)C1=O | 6.95 |
| Cc1cc2nc(-c3ccc(SCc4ccc(C(=O)O)cc4)nc3)[nH]c2cc1C | 14.5 |
| O=C(c1ccc(S(=O)(=O)c2cccc(Cl)c2)c([N+](=O)[O-])c1)N1CCN(Cc2ccccc2)CC1 | 15.8 |
| CCc1ccc(-c2nc(CN3CCC(C(=O)NCc4ccccc4OC)CC3)c(C)o2)cc1 | -13.1 |
| Cc1cc(C)nc(NS(=O)(=O)c2ccc(Br)cc2)n1 | 21.2 |
| CC(C)CCN1C(Nc2ccccc2)=NC[C@@H]1Cc1ccccc1 | -15 |
| COC(=O)c1sc(S(=O)(=O)NC(C)C(=O)O)c(C(=O)OC)c1C (centres unmarked) | -4.83 |

| SMILES | hERG current change (%, negative = inhibition) at 1uM [%] |
| --- | --- |
| N=c1c(C(=O)NC2CCCCC2)cc2c(=O)n3ccccc3nc2n1Cc1cccnc1 | -50.6 |
| COc1ccc(N2C(=O)CCC(C(=O)N3CCN(c4ccccn4)CC3)C2c2ccc(F)cc2)cc1 (centres unmarked) | -21.3 |
| Cc1csc(NC(=O)CSc2nnc(-c3ccccn3)n2-c2ccc(C)c(C)c2)n1 | -57.4 |
| O=C(CN1C(=O)c2ccccc2C1=O)Nc1ccccc1C(=O)NC1CCCCCC1 | 6.73 |
| CC(C(=O)Nc1cccc(S(=O)(=O)N2CCOCC2)c1)N1CCN(C/C=C/c2ccccc2)CC1 (centres unmarked) | -32.5 |
| Cc1nn2c(-c3ccccc3)ccnc2c1-c1ccccc1 | 7.57 |
| O=C(O)C1CCC(=O)N1C1c2ccccc2Oc2ccccc21 (centres unmarked) | 7.76 |
| COc1cccc(C(C(=O)NCC2CCCO2)N(CC2CCCO2)C(=O)CN2C(=O)c3ccccc3S2(=O)=O)c1 (centres unmarked) | 12.5 |
| COCCn1c(C)cc(/C=C2\NC(=S)N(C)C2=O)c1C | 9.65 |
| CC1CC(C)(C)NC(=S)N1CCCC(=O)N1CCN(c2ccc(F)cc2)CC1 (centres unmarked) | -4.06 |
| COc1ccc(N2CCN(C(=O)c3ccc4c(=O)n(Cc5ccc6c(c5)OCO6)c(=O)[nH]c4c3)CC2)cc1 | 25 |
| Cc1ccc(C(=O)NCCN2C3=NC[C@@H](Cc4ccccc4)N3C[C@H]2Cc2ccc(O)cc2)cc1Br | -4.33 |
| Cl.c1ccc2c(Nc3ccc4c(c3)OCCO4)c3c(nc2c1)CCC3 | -13.9 |
| COc1cccc(CN2CCC(N(CCc3ccccc3)Cc3ccccc3)CC2)c1OC.O=C(O)C(=O)O | 0.877 |
| COc1ccccc1NC(=O)CN1CCN(CC(=O)Nc2ccc(F)cc2)CC1 | -87.4 |
| CCC(c1nnnn1CCc1ccccc1)N1CCN(c2ccc(OC)cc2)CC1 (centres unmarked) | 14.5 |
| CNC(=O)c1[nH]cnc1C(=O)N[C@@H](CCCCNC(=O)OC(C)(C)C)C(=O)OC(C)(C)C | 13.6 |
| O=S(=O)(Nc1ccc(Cl)cn1)c1ccc(Cl)cc1 | 16.8 |
| O=C(NCCCN1CCN(c2ccccc2F)CC1)Nc1ccccc1[N+](=O)[O-] | -51.1 |
| Cc1ccc(C)c(NC(=S)NNC(=O)c2csc(C(C)C)c2)c1 | 0.742 |
| O=C(Nc1ccc(SC(F)F)cc1)C12CCC(CC1)C2 | 5.66 |

| SMILES | hERG current change (%, negative = inhibition) at 1uM [%] |
| --- | --- |
| Cc1oc(-c2cccc(Cl)c2)nc1CN1CCC(C(=O)NC2CC2)CC1 | 14.6 |
| Cn1c(=O)c2c(nc(NC3CCCCC3)n2CC(=O)C23CC4CC(CC(C4)C2)C3)n(C)c1=O | 15.4 |
| Cn1cc(CN2CCC(C(=O)Nc3cccc(-c4cccc(F)c4)c3)CC2)cn1 | -37.9 |
| Cc1ccc(C(=O)N/C(=C\c2ccco2)C(=O)NCCCn2ccnc2)cc1C | -15.7 |
| CCOC(=O)c1cc2[nH]c3ccccc3c2[n+](-c2ccc([N+](=O)[O-])cc2)c1C.[Cl-] | -70.6 |
| CSCC(=O)N1CCCC(N2CCN(c3ccc(F)cc3)CC2)C1 (centres unmarked) | 0.918 |
| Cn1c(SCCCC(=O)c2ccccc2)nnc1-c1ccncc1 | -24.9 |
| Cc1ccc(C)c(CSC2=NCCN2S(=O)(=O)c2ccccc2)c1 | 7.31 |
| COc1ccccc1C(=O)NNC(=O)C12CC3CC(CC(C3)C1)C2 | 12.4 |
| COc1ccccc1C(=O)Nc1ccnn1C1CCN(CCCc2ccccc2)CC1 | -88.1 |
| CCC(=O)NC(=S)NNC(=O)c1ccc([N+](=O)[O-])cc1 | 8.99 |
| CC(=O)c1c(C)[nH]c(C(=O)OCC(=O)Nc2ccc(Cl)c(S(=O)(=O)N(C)C)c2)c1C | -2.69 |
| COc1ccc(Cl)cc1NC(=O)NN1CCN(C)CC1 | -7.68 |
| COc1ccc(CCNC(=O)c2cc([N+](=O)[O-])ccc2N2CCOCC2)cc1 | 1.7 |
| O=C(OCc1nnc(-c2ccc([N+](=O)[O-])cc2)o1)C1CCN(C(=O)c2ccc(F)cc2)CC1 | -71.4 |
| CCOc1ccc(-n2c(-c3ccc(Br)cc3)c[n+]3c2CCCCC3)cc1.[Br-] | -46.5 |
| Cc1ccc(Nc2nc(N)nc(CSc3nc(C)cc(C)n3)n2)cc1 | 8.5 |
| COC(=O)CSC(C(=O)Nc1ccc(C)c(C)c1)c1ccccc1 (centres unmarked) | -4.33 |
| COc1ccc(S(=O)(=O)NCC2CCCN(Cc3ccc(O)cc3)C2)cc1 (centres unmarked) | -12.2 |
| COc1cccc(OCC(=O)NNC(=O)c2cccs2)c1 | 9.89 |
